From PubChem BioAssay
Sampled rows, rich in hits. Any-hit rate of the full collection: about 13%.
Pf growth 48h: Primary qHTS for delayed death inhibitors of the malarial parasite plastid, 48 hour incubation; P. falciparum luciferase growth in erythrocytes, 48 h; Potency, µM (doses to about 28.7 µM), for inactives: top-dose activity change, negative = inhibition, most hits filed as inhibitors; hit rate 5.9% among 310,000; further: potency means the concentration at half of the fitted maximal effect
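Luciferase-expressing parasites in RBCs, 2% Hct / 0.1% parasitemia final; RPMI 1640 + 0.5% Albumax; 37 C, 5% CO2, one generation; luminescence read-out, lower signal = inhibition.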
HCMV antiviral: qHTS Assay for inhibitors of the human cytomegalovirus (HCMV). HFF cells, HCMV-luciferase reporter, 72 h; hits give low values. AID 1259415, 2018. activity change, negative = inhibition, % at 57.5 µM. hit rate 4.5% among 410,000; in the data active means activity change below about -60%; inconclusive means no clear call, values can overlap the other calls; inactive means above about -39%
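After 16 h attachment at 37C, HFF cells received test compound and HCMV-luciferase (1 PFU/cell); reporter luminescence read 72 h later, data normalized against buffer-only and known inhibitor Salinomycin.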
HCV inh: qHTS Assay for Inhibitors of Hepatitis C Virus (HCV). hit rate 3.4% among 340,000. AID 651820, 2012. Potency, µM (top dose mostly 41.8 µM), for the others: at the top dose activity change, negative = inhibition, most hits filed as inhibitors. Huh7.5.1 HCVcc-Cre infection, luciferase reporter, 44 h; further: potency means the concentration at half of the fitted maximal effect
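1,000 cells/well; 4 h culture; + compound; + HCVcc-Cre (~0.5 moi); 44 h; luciferase substrate, RT 15 min; read 15 sec.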
Pf growth 96h: Primary qHTS for delayed death inhibitors of the malarial parasite plastid, 96 hour incubation; P. falciparum luciferase reporter growth, 96 h; Potency, µM (series often up to 28.7 µM), for the others: at the highest dose activity change, negative = inhibition, hits mostly inhibitors; hit rate 6.9% among 320,000; AID 504834, 2011; further: potency means the concentration at half of the fitted maximal effect
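Delayed-death screen, second-generation endpoint: infected erythrocytes, 2% hematocrit, 0.05% parasitemia final; 96 hours at 37 C, 5% CO2; luciferase detection reagent; luminescence decrease equals reduced growth.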
* marks the source's active call; other numbers are inactive results; i = inactive; ? = inconclusive; . = not tested or not shown; [ ] = dose if it differs, or a comment. Unless noted, the call rests on the fitted dose curve; in most records, active means well fitted inhibition curve with a large enough effect; inconclusive means small, poorly fitted or top-dose-only effect, or another doubt; inactive means no such curve, though single readings can be large or run the other way. On the % scale 0 is the no-effect control and ±100 the full control effect.

SMILES	Pf growth 48h	HCMV antiviral	HCV inh	Pf growth 96h
Cc1ccccc1-c1noc(-c2ccc(N3CCN(c4ccccc4)CC3)c([N+](=O)[O-])c2)n1	.	4.8	.	.
O=C(Nc1ccc2c(c1)OCCO2)c1c(Cl)cccc1Cl	.	-85.2*	.	.
CC(C)(C)n1ncc2c(=O)n(Cc3ccc(Cl)c(Cl)c3)cnc21	19.8%	15.6	13.1%	?
O=C(NC(=S)N1CCN(C/C=C/c2ccccc2)CC1)c1cccnc1	9.28µM*	-10.3	-0.1%	3.29µM*
Cc1cc(NC(=O)c2cc(C3CC3)on2)n(-c2ccccc2)n1	13.2%	10.6	10.6%	2.62µM*
CN(c1ccccc1)S(=O)(=O)c1cccc(NC(=O)c2ccc3ncsc3c2)c1	?	0.0	11.2µM*	10.4µM*
CC1(c2nnnn2-c2ccc3c(c2)OCCO3)CCC(=O)N1C1CC1 (stereo unspecified)	.	-7.0	.	.
N=C1/C(=C\c2ccc(OC(=O)c3ccc(F)cc3)cc2)C(=O)N=C2SC(N3CCOCC3)=NN12	7.9%	?	0.2%	1.65µM*
Cc1nonc1NC(=O)CSc1nc(C2CCCCC2)nc2ccccc12	?	-88.3*	?	3.5%[5.75 µM]
C/C(=N\S(=O)(=O)c1ccc(C)cc1)N1CCCCC1	0.9%	13.5	3.9%	11.7µM*
COc1ccc(-n2c(SCC(=O)N3CCC(C)CC3)nc3c([nH]c4ccccc43)c2=O)cc1	.	14.7	.	.
CN1CCN(S(=O)(=O)c2ccc3c(c2)NC(=O)CS3)CC1	45.1%	-26.1	14.2%	?
CC(Cl)C(=O)Nc1cc(C(C)(C)C)nn1-c1ccccc1 (stereo unspecified)	0.0%	-20.7	10.0%	-0.7%
O=C1CSc2ccc(S(=O)(=O)NCc3ccccc3Cl)cc2N1	13.9%	-60.0*	-15.0%	?
Cc1ccccc1OCC(=O)OCc1cc(=O)n2ccsc2n1	.	5.4	.	.
CCCCC(=O)N(CCOC)c1nnc(-c2cccnc2)s1	0.0%	-16.3	24.2%	3.1%
COc1ccc(N(C(=O)c2ccccc2C)S(=O)(=O)c2ccc3c(c2)n(C)c(=O)n3C)cc1	.	0.7	.	.
Cc1ccc(NC(=O)c2sc3nc(CCl)[nH]c(=O)c3c2C)c(C)c1	?	14.6	11.2µM*	?
CC(C)c1ccc(S(=O)(=O)N2CCC(C(=O)N3CCN(c4cccc(Cl)c4)CC3)CC2)cc1	.	-69.2*	?	.
Cc1ccc(NC(=O)CN2C(=O)CCc3cc(S(=O)(=O)N4CCOCC4)ccc32)cc1F	.	57.4	.	.
CCOC(=O)CNC(=O)c1ccc(-c2nn(C)c(=O)c3ccccc23)cc1	.	27.1	.	.
O=S(=O)(NCc1ccccc1)c1ccc(S(=O)(=O)N2CCCCC2)cc1	15.0%	9.8	6.9%	5.22µM*
COc1ccc(Cn2c3ccc(OC)cc3c3nc4ccccc4nc32)cc1	5.6%	11.7	3.0%	-2.4%
COc1cccc(NC(=O)Nc2ccc(C(C)(C)C)cc2)c1	?	-24.3	?	32.1%
CSCc1nc2sc(C(=O)Nc3nc(C)cs3)c(C)c2c(=O)[nH]1	79.9%	43.9	11.2µM*	84.5%
SMILES	Pf growth 48h	HCMV antiviral	HCV inh	Pf growth 96h
Cc1ccc(Cl)cc1NC(=O)C(NS(=O)(=O)c1cccc2nsnc12)c1ccccc1 (stereo unspecified)	.	-11.2	.	.
CN(C)C(=O)c1ccc(-n2cccn2)nc1	10.4µM*	?	4.0%	2.0%
COc1ccc(-c2csc(NC(=O)c3c(OC)cccc3OC)n2)cc1	5.86µM*	-15.6	?	?
CC(C)c1nc(NCC2CCCO2)c(C#N)c2c1COC(C)(C)C2 (stereo unspecified)	13.1µM*	43.9	-11.2%	0.0%
COc1ccc(C(=O)CSc2nc3ccccc3n2CC(=O)c2ccccc2)cc1	?	-66.4*	?	0.5%
CCCCC(=O)N(CCOC)c1nnc(-c2ccccc2C)s1	?	-15.4	1.78µM*	-20.6%
C/C(=C\C(=O)c1ccc(C)o1)Nc1ccc2c(c1)OCO2	-11.1%	7.9	11.4%	30.8%
O=[N+]([O-])c1ccc(C(O)CN2CCN(Cc3ccccc3)CC2)cc1 (stereo unspecified)	?	-28.2	-1.3%	?
COCCCNc1nnc(Cc2ccc(Cl)cc2)c(=O)[nH]1	.	-74.9*	-1.9%	?
Cc1cc(NC(=O)CSc2nc3ccccc3c(=O)n2C2CCCC2)no1	.	-62.2*	-5.3%	.
CCOc1ccc(OCc2ccc(C(=O)OCc3ccccn3)o2)cc1	143.2%	50.1	7.9%	10.4µM*
CCN(CC)c1ccc(C(=O)NNC(=O)CCNC(=O)c2ccccc2)cc1	3.5%	-15.7	-8.1%	?
Cc1nc2c(-c3ccccc3)c(C)nn2c(C)c1CCC(=O)NCc1ccc(Cl)cc1	.	9.0	.	.
COC(=O)[C@]1(C)N[C@H](c2ccc(-c3ccc(Cl)c(Cl)c3)c(OC)c2)[C@@H]2C(=O)N(C)C(=O)[C@@H]21	5.22µM*	-4.1	-22.7%	3.29µM*
Cc1c(CN(C)C(=O)c2sc3cc(Cl)ccc3c2Cl)cnn1C	?	-84.1*	22.4µM*	46.0%
CC(C)(C)c1cc(CCC(=O)Nc2ccncc2)cc(C(C)(C)C)c1O	.	-63.3*	?	.
O=C(CS(=O)(=O)c1cccc2nsnc12)Nc1cc(F)ccc1F	.	-17.6	.	.
Cc1ccc(-c2cc[n+](Cc3ccccc3)cc2)cc1	0.928µM*	?	?	296.2%
COC(=O)COc1ccc(Oc2nc(NC(C)(C)C)nc(N(C)C)n2)nn1	.	31.5	.	.
CN(C)c1nc(N2CCN(c3ccc(F)cc3)CC2)c(C#N)c(=O)o1	?	?	9.4%	25.8%
c1ccc(OCCOc2cccc3cccnc23)cc1	50.1%	8.5	-9.3%	10.4µM*
CCc1ccc(Nc2n[n+](-c3ccccc3)c(-c3ccc(OC)c(Br)c3)s2)cc1	0.9%	1.6	?	4.65µM*
COc1ccccc1NC(=O)CCN1CCCCC1	.	46.8	.	.
CCOc1ccc(N(CC(=O)NCCOc2ccc(C)cc2)S(=O)(=O)c2ccccc2)cc1	10.4µM*	-17.5	-21.2%	?
O=C(NCc1ccncc1)c1nc(-c2cccs2)no1	9.0%	12.0	2.7%	-1.8%
Cc1oc2c(c(C)nn2-c2ccccc2)c(=O)c1Cl	.	50.7	.	.
COc1ccc(-c2nn(-c3ccccc3)cc2CO)cc1OC	13.1µM*	9.5	?	-11.6%
